Among the test systems are HCT-15 colon; HT29 colon; SNB-75 CNS; SNB-19 CNS; U251 CNS; PC-3 prostate; SK-MEL-5 melanoma; UACC-62 melanoma; LOX IMVI melanoma; SK-MEL-28 melanoma; EKVX NSCLC; SN12C renal; UO-31 renal; TK-10 renal; ACHN renal; CAKI-1 renal; A498 renal; CCRF-CEM leukemia; MOLT-4 leukemia.
Common to all, as to experiment: NCI-60 one-dose screen, 48 h (100 = growth as untreated, 0 = no growth, -100 = all killed)
Common to all, as to conditions: 10 µM unless noted

Compounds without any hit were thinned out: in the full panel of roughly 83,000, 20% have a hit.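 Treatment: one concentration, 48 hours, 96-well format. Scoring: percent growth, with anything below 10 considered active.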 A number with no mark means an inactive call. The source made the active and inactive calls.

Take `Cn1ccnc1C(=O)/C=C/c1ccc(CC(=O)Nc2ccc(Br)cc2)cc1`: the growth with HCT-15 colon was 5.5% (active); in the assay with HT29 colon it was 0.238% (active); in the assay with SNB-75 CNS, 8.2% (active); in the assay on SNB-19 CNS, 11.4%; in the assay on U251 CNS, 5.83% (active); in the assay with PC-3 prostate, 23%. Besides, the growth with SK-MEL-5 melanoma was 62.9%; in the assay on UACC-62 melanoma, 33%; in the assay on LOX IMVI melanoma, 7.81% (active); in the assay with SK-MEL-28 melanoma it was 92.3%; in the assay with EKVX NSCLC it was 22.6%; in the assay with SN12C renal, 1.07% (active). Further, the growth in the assay with UO-31 renal is 22.7%; with TK-10 renal it was 49.5%; with ACHN renal it was 40.3%; in the assay on CAKI-1 renal it was 34.9%; in the assay with A498 renal, 73.8%; in the assay with CCRF-CEM leukemia it was 11.9%. In the assay with MOLT-4 leukemia, the growth was 2.44% (active).

Take `COC(=O)[C@@H](OC)[C@@H]1Cc2cc3cc(OC4CC(OC5CC(O)C(O)C(C)O5)C(O)C(C)O4)c(C)c(O)c3c(O)c2C(=O)[C@H]1OC1CC(OC2CC(OC3CC(C)(O)C(O)C(C)O3)C(O)C(C)O2)C(O)C(C)O1` (some centres not stated): the growth in the assay on HCT-15 colon was 7.16% (active); with HT29 colon, 3.61% (active); in the assay with SNB-75 CNS, -79.3% (active); with SNB-19 CNS, 4.99% (active); in the assay with U251 CNS, 2.62% (active); in the assay with PC-3 prostate, -23.3% (active). The growth with SK-MEL-5 melanoma was -69.5% (active); in the assay on UACC-62 melanoma, -58.5% (active); in the assay on LOX IMVI melanoma it was -24% (active); in the assay with SK-MEL-28 melanoma, -38% (active); in the assay on EKVX NSCLC, 9.91% (active); in the assay with SN12C renal it was 9.04% (active). The growth with UO-31 renal was -9.9% (active); in the assay with TK-10 renal, 13.7%; with ACHN renal it was 4.79% (active); in the assay on CAKI-1 renal, 14.8%; in the assay with A498 renal it was -42.9% (active); with CCRF-CEM leukemia it was 2.91% (active). In addition, in the assay with MOLT-4 leukemia, the growth is -9.54% (active).

With `C[C@@H](Nc1cc(F)cc(F)c1)c1cc(C(=O)N(C)C)cc2c(=O)cc(N3CCOCC3)oc12`, the growth was 84% with HCT-15 colon; 23.9% in the assay with HT29 colon; -8.61% (active) with SNB-75 CNS; 64.1% in the assay on SNB-19 CNS; 61.4% with U251 CNS; 29% with PC-3 prostate. Moreover, the growth was 73.2% with SK-MEL-5 melanoma; 11.3% with UACC-62 melanoma; 48.2% in the assay on LOX IMVI melanoma; 46.3% with SK-MEL-28 melanoma; 68.2% in the assay with EKVX NSCLC; 52.1% with SN12C renal. The growth in the assay with UO-31 renal was 24.2%; in the assay on TK-10 renal, 32.8%; in the assay with ACHN renal, 49.9%; in the assay on CAKI-1 renal, 33.6%; in the assay on A498 renal it was -38.1% (active); in the assay with CCRF-CEM leukemia, 70.3%. In the assay with MOLT-4 leukemia, the growth was 25.3%.

As for `C[C@@H](Oc1cc(C(=O)Nc2ccc(C(=O)N3CCN(C)CC3)cc2)nnc1N)c1c(Cl)ccc(F)c1Cl`, the growth with HCT-15 colon is 46.9%; in the assay on HT29 colon, 9.76% (active); in the assay with SNB-75 CNS, 71.2%; in the assay on SNB-19 CNS it was 75.7%; in the assay with U251 CNS it was 52.1%; with PC-3 prostate it was 52.4%. The growth with SK-MEL-5 melanoma is 36.8%; with UACC-62 melanoma, 62%; in the assay on LOX IMVI melanoma, 33.2%; in the assay with SK-MEL-28 melanoma it was 70.9%; in the assay with EKVX NSCLC, 72.5%; with SN12C renal, 64.5%. The growth in the assay on UO-31 renal is 48.4%; in the assay with TK-10 renal, 79.4%; in the assay with ACHN renal it was 91.8%; in the assay on CAKI-1 renal it was 75.5%; with A498 renal, 65%; in the assay on CCRF-CEM leukemia, 55.9%. The growth in the assay with MOLT-4 leukemia is 34.8%.

With `COc1ccc(Nc2ncccc2NC(=O)c2cn(Cc3cccc(Oc4ccccc4)c3)nn2)cc1`, the growth is 78.3% in the assay on HCT-15 colon; 101% with HT29 colon; 83.8% with SNB-75 CNS; 95.3% with SNB-19 CNS; 89.8% with U251 CNS; 69.8% in the assay with PC-3 prostate. Besides, the growth in the assay with SK-MEL-5 melanoma was 76.2%; in the assay with UACC-62 melanoma, 67%; with LOX IMVI melanoma it was 86.6%; with SK-MEL-28 melanoma it was 102%; in the assay on EKVX NSCLC, 86.6%; with SN12C renal, 92.3%. The growth in the assay on UO-31 renal is 63.7%; with TK-10 renal, 99.6%; in the assay with ACHN renal, 99.5%; in the assay with CAKI-1 renal it was 87.3%; in the assay with A498 renal it was 81.5%; in the assay on CCRF-CEM leukemia it was 91.4%. The growth in the assay with MOLT-4 leukemia is 65.3%.

As to `O=C(Cn1ccnc1)Nc1ccc(-c2nc3ccccc3s2)cc1`, the growth was 87% in the assay with HCT-15 colon; 93.3% in the assay with HT29 colon; 88.8% in the assay with SNB-75 CNS; 76.5% in the assay on SNB-19 CNS; 71.9% with U251 CNS; 65.9% with PC-3 prostate. Further, the growth with SK-MEL-5 melanoma is 39.2%; with UACC-62 melanoma, 82.9%; with LOX IMVI melanoma, 73.4%; with SK-MEL-28 melanoma it was 105%; in the assay with EKVX NSCLC it was 61.4%; in the assay on SN12C renal, 84.6%. Further, the growth in the assay with UO-31 renal is 60.4%; in the assay on TK-10 renal, 81.8%; in the assay with ACHN renal it was 90.3%; with CAKI-1 renal it was 66.2%; in the assay on A498 renal, 57.5%; with CCRF-CEM leukemia it was 69.1%. In the assay with MOLT-4 leukemia, the growth was 68.1%.

With `CNC(=O)c1cc(Oc2ccc(NC(=O)Nc3ccc(Cl)c(C(F)(F)F)c3)c(F)c2)ccn1`, the growth in the assay on HCT-15 colon is -18.1% (active); with HT29 colon, -35.2% (active); in the assay with SNB-75 CNS, -68.8% (active); in the assay on SNB-19 CNS, 3.52% (active); in the assay with U251 CNS, -44.4% (active); with PC-3 prostate, 3.89% (active). Also, the growth in the assay on SK-MEL-5 melanoma was -95.9% (active); in the assay on UACC-62 melanoma, -41.9% (active); with LOX IMVI melanoma it was -89% (active); with SK-MEL-28 melanoma it was -53.7% (active); in the assay with EKVX NSCLC, -3.92% (active); in the assay with SN12C renal, -40.4% (active). Further, the growth with UO-31 renal is -43.1% (active); with TK-10 renal, -3.33% (active); in the assay on ACHN renal, 0.875% (active); in the assay with CAKI-1 renal, 1.01% (active); in the assay with A498 renal, -61.7% (active); in the assay on CCRF-CEM leukemia it was 1.42% (active). Besides, the growth in the assay with MOLT-4 leukemia is -7.86% (active).

For `Cc1cc(C(=O)NOCCO)c(Nc2ccc(I)cc2F)n(C)c1=O`, the growth in the assay with HCT-15 colon is 67.5%; in the assay with HT29 colon, 7.17% (active); in the assay on SNB-75 CNS, 83.8%; in the assay with SNB-19 CNS it was 57.9%; in the assay on U251 CNS it was 51.8%; with PC-3 prostate it was 106%. Also, the growth is 50.4% with SK-MEL-5 melanoma; -1.84% (active) in the assay on UACC-62 melanoma; 26.3% in the assay with LOX IMVI melanoma; 1.47% (active) with SK-MEL-28 melanoma; 56.7% with EKVX NSCLC; 68.3% with SN12C renal. Further, the growth in the assay with UO-31 renal was 46.3%; in the assay with TK-10 renal, 48%; in the assay on ACHN renal, 64.3%; in the assay on CAKI-1 renal, 40.6%; in the assay on A498 renal it was -14% (active); in the assay on CCRF-CEM leukemia, 85%. In addition, the growth in the assay on MOLT-4 leukemia was 83.7%.

These data come from PubChem BioAssay (NCI).
